This is a sample that favours compounds with a hit; in the whole collection about 3.8% have one here.
MITF act = activators of MITF-driven TRPM1 promoter activity in SK-MEL-5 cells; SK-MEL-5 TRPM1-promoter luciferase, 24 h; % of positive control, neutral wells = 0; activation, % at 12.5 µM; hit rate 0.75% among 300,000;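 active = mean activation of at least 80% with every replicate also reaching 80%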
esBAF inh = SWI/SNF esBAF complex inhibition; mouse ES cells, Bmi1-luciferase knock-in reporter, 24 h; 100% = twice the neutral-well signal; reporter increase, % at 12.5 µM; hit rate 2% among 350,000; AID 602393; in the data active = activation above about 40%;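 also: a rise in the Bmi1 reporter signal indicates esBAF inhibition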
Wnt bcat act = Wnt/beta-catenin pathway activation; activation, % at 9.35 µM; Wnt/beta-catenin reporter cell assay, activator, plate reader; AID 743398; hit rate 1.2% among 300,000; in the data active = activation above about 30%, passing the limit was not always enough
HSF1 activator = increases HSF-1 driven luciferase reporter signal; NIH3T3-HGL HSF-1 luciferase reporter, MG132, 8 h; 100% = twice DMSO control signal; activation, % at 9 µM; hit rate 1.7% among 300,000; AID 504408;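 active = mean replicate activation of at least 50% with a set share of replicates each reaching 50%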
HSF1 inh = HSF1 inhibition. NIH3T3-HGL HSE-luciferase, MG132-induced, luminescence 8 h; stronger effect = lower value. activity change, negative = inhibition, % at 7.5 µM (by protocol). hit rate 0.77% among 300,000. AID 2098;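 active = more than half of replicate wells show activity change below -50%, luminescence cut by over half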;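 also: luciferase reports HSF-1 transcriptional activity via heat shock element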
Numbers stand for hits; 0 = inactive; ? = inconclusive; - = no result given.

SMILES	MITF act	esBAF inh	Wnt bcat act	HSF1 activator	HSF1 inh
O=c1ccccn1CCOc1ccc(Cl)cc1	0	0	0	0	0
Brc1ccc2[nH]c3c(c2c1)CCC3	0	0	0	0	0
CN(C)c1ccc2c(c1)[C@@H]1C[C@@H](CC(=O)NCc3ccc(Cl)cc3)O[C@H](CO)[C@@H]1O2	-	0	-	-	-
O=S(=O)(Nc1ccccc1O)c1ccc(-c2ccccc2)cc1	0	-	0	65	0
COc1ccc2c(c1)c(C(=O)CNc1nc(C)cs1)c(C)n2C	0	0	0	61	0
Cc1ccc2c(c1)NC(=O)c1cccnc1N2	0	63	0	0	0
CCCC(=O)Nc1ccc2oc(-c3cncc(Br)c3)nc2c1	96.8	0	0	0	0
C[C@@H]1CN([C@H](C)CO)S(=O)(=O)c2ccc(C#Cc3cccc(F)c3)cc2O[C@@H]1CN(C)C(=O)NC1CCCCC1	-	0	-	-	-
Cc1ccc(S(=O)(=O)Nc2cccc3c2O[C@@H](CN(C)C(=O)Nc2ccc4c(c2)OCO4)[C@@H](C)CN([C@@H](C)CO)C3=O)cc1	-	73	-	-	-
C[C@H](CO)N1C[C@H](C)[C@@H](CN(C)C(=O)Nc2ccc(C(F)(F)F)cc2)Oc2ncc(-c3cccnc3)cc2C1=O	-	0	-	-	-
CCC(C)c1ccc(OCC(=O)Nc2cccc(C(=O)Nc3ccc(C(=O)O)cc3)c2)cc1 (stereo not given)	0	47.3	0	0	0
Cn1cc([N+](=O)[O-])c(C(=O)Nc2sc3c(c2C#N)CCC3)n1	0	0	0	189.9	0
CC(C)[C@@H](CO)NC(=O)c1ccc2c3n(nc2c1)-c1ccccc1CO3	0	0	0	0	0
O=C(Cn1cnc2c(nnn2-c2cccc(Cl)c2)c1=O)N1CCOCC1	0	0	56	0	0
CN(C)C(=O)C[C@H]1C=C[C@@H](NS(=O)(=O)c2ccccc2)[C@@H](CO)O1	-	0	-	-	-
CC1=C(C(=O)N2CCOCC2)C(c2c(C)cc(C)cc2C)NC(=S)N1 (stereo not given)	0	0	0	95	0
CCCC(=O)Nc1ccc2c(c1)OC[C@@H](C)N(Cc1cncnc1)C[C@H](C)[C@H](OC)CN(C)C2=O	-	0	-	-	-
CCCn1c(SCC(=O)c2cc(OC)ccc2OC)nnc1C(C)C	0	0	-	90	0
c1ccc(-c2nnc(-c3ccccc3)nn2)cc1	-	-	50	-	0
C[C@@H]1CN([C@@H](C)CO)C(=O)c2cc(NS(=O)(=O)c3ccccc3)ccc2O[C@@H](C)CCCCO[C@@H]1CN(C)C(=O)CCC(F)(F)F	-	0	-	-	-
COc1ccc(-c2oc3ccccc3c(=O)c2OC(C)=O)cc1	0	75	0	0	0
CN(C)c1cccc(-c2csc(N3CCC(C(N)=O)CC3)n2)c1	83	60	33	-	-
CCOC(=O)C1(Cc2cccc(OC)c2)CCCN(C(=O)c2ccc(OC)o2)C1 (stereo not given)	88	80	?	?	0
N#C/C(=C1/CCCCCN1)c1nc2ccccc2s1	0	57	-	0	0
COc1ccc(C(=O)/C(=C/c2cccs2)c2nc3ccccc3o2)cc1	0	0	0	0	0
SMILES	MITF act	esBAF inh	Wnt bcat act	HSF1 activator	HSF1 inh
Cc1noc(C)c1S(=O)(=O)N(C)C[C@@H]1Oc2ccc(NC(=O)Cc3ccccc3)cc2CC(=O)N([C@H](C)CO)C[C@@H]1C	-	0	-	-	-
Cc1ccc(C(=O)O/N=C(\N)c2ccccn2)c(Cl)c1	-	0	0	0	-84.0
O=C(N=Nc1c(O)[nH]c2ccccc12)c1ccc2c(c1)OCO2	0	-	46	0	0
Cc1cccnc1NC(=S)NC(=O)c1oc2ccccc2c1C	0	74	0	0	0
NS(=O)(=O)c1ccc(N/N=C/c2ccccc2C(=O)O)c([N+](=O)[O-])c1	0	-	0	61	0
C[C@@H]1CN([C@H](C)CO)C(=O)c2cc(NC(=O)CCC(F)(F)F)ccc2O[C@@H](C)CCCCO[C@@H]1CN(C)Cc1ccc2c(c1)OCO2	-	0	-	-	-
O=C(CN1CCOCC1)N[C@H]1CC[C@H](CCNS(=O)(=O)c2ccccc2F)O[C@H]1CO	-	0	-	-	-
O=C(N[C@H]1CC[C@H](CCNS(=O)(=O)c2ccc(F)cc2)O[C@H]1CO)c1ccccn1	-	0	-	-	-
COc1ccc(NC(=O)CSc2nnc3ccc(-c4ccncc4)nn23)cc1	0	0	0	0	0
O=C(C[C@H]1CC[C@H](NC(=O)Nc2ccccc2F)[C@H](CO)O1)NCc1ccc(Cl)cc1	-	0	-	-	-
N/C(=N\OC(=O)c1ccc2c(c1)OCO2)c1cccc(Br)c1	116	67	0	0	0
Cn1cc(Br)c(C(=O)NNC(=O)Cc2ccc(Cl)cc2)n1	0	0	0	0	0
Cn1c(CCCOc2ccc(Cl)cc2Cl)nnc1SCC(=O)Nc1cccc(F)c1	0	-	0	54	0
Nc1c(-c2cccc(Cl)c2)cnn1-c1cccc(C(F)(F)F)c1	-	0	-	0	0
COc1ccc2cc(-c3ccccc3)ncc2c1	0	0	32	75	0
Oc1ccc(Br)cc1CNc1cnc2ccccc2c1	-	0	0	0	0
C/C=C/c1cnc2c(c1)C(=O)N([C@@H](C)CO)C[C@@H](C)[C@@H](CN(C)C(=O)NC1CCCCC1)O2	-	0	-	-	-
COc1ccc(NC(=O)/C(Cl)=C(/Cl)S(=O)(=O)Cc2ccccc2)cn1	0	0	-	0	-76
Cc1ccc(/C=N/Nc2nc(Cl)c(Cl)cc2Cl)s1	0	60	72	0	0
Cc1ccc(F)cc1NC(=O)CCNC(=O)c1ccc([N+](=O)[O-])cc1	0	0	0	0	-68
O=c1c2cccnc2[nH]c(=S)n1CCCN1CCN(c2ccc(F)cc2)CC1	0	0	-	0	0
CCN(CC)CCCNC(=O)C1CCC(CNS(=O)(=O)c2ccc(Cl)cc2)CC1 (stereo not given)	-	0	0	0	-67
NC(=O)CSc1ncnc2c1oc1ccccc12	0	0	0	0	0
CCN(CC(=O)Nc1ccc2c(c1)OCCO2)C(=O)c1cc(Cl)nc2ccccc12	0	0	0	-	-
CCn1c(SCc2nc3ccccc3s2)nc2cc(S(=O)(=O)N3CCOCC3)ccc21	0	62	?	69	0
SMILES	MITF act	esBAF inh	Wnt bcat act	HSF1 activator	HSF1 inh
C[C@@H]1CN([C@H](C)CO)C(=O)Cc2cc(NC(=O)C3CCCCC3)ccc2O[C@H]1CN(C)CC1CC1	-	0	-	-	-
O=c1oc(-c2cccs2)nc2sc3c(c12)CCC3	0	46.2	-	0	0
COc1ccc(NC(=O)c2cc3cc(OC)ccc3oc2=O)cc1	0	0	0	0	0
CNC(=O)NC(=S)NC(=O)c1ccccc1Cl	0	0	0	0	-76
O=C(Nc1ccc(F)cc1F)c1cc2nc3c(c(C(F)(F)F)n2n1)CCCC3	0	-	0	0	-55
COc1cc2cc(CN(CCc3ccccc3C)C(=S)NCCCN3CCOCC3)c(=O)[nH]c2cc1OC	0	-	50	0	0
O=[N+]([O-])c1cc(/C=N/Nc2nc3ccccc3[nH]2)c(O)cc1O	-	-	0	305	0
COc1ccc(S(=O)(=O)Nc2ccc3c(c2)OC[C@@H](C)N(C)C[C@@H](C)[C@H](OC)CN(C)C3=O)cc1	-	0	-	-	-
CCOc1ncccc1C(=O)N1CCCSC1=Nc1ccccc1OC	0	-	0	0	0
O=C(Nc1ccc(F)cc1)c1csc(Cc2ccccc2)n1	0	-	0	59	0
Cc1ccc(C)c(S(=O)(=O)N(C(=O)c2ccncc2)c2ccc(OC(=O)c3ccncc3)cc2)c1	0	-	47.7	0	0
